Several values for one entry are separate records, joined by “and”; a condition that tells them apart may be missing. Equal values may be shown once. Results filed as inconclusive are left out. More than one record can exist for a structure, and the calls need not agree. Activity calls are given as the source filed them. Unless noted, calls come from the whole dose curve; as a rule, active = well fitted curve in the direction sought with a large enough effect in the repeat runs; inconclusive = weak or mixed curves; inactive = no such curve, though single readings can be large; an effect the other way counts as inactive or inconclusive.

Consider 8 molecules from PubChem BioAssay (Tox21).

Assay [1] can be described thus: qHTS assay for small molecule agonists of the p53 signaling pathway (AID 651631; calls by dose curve; note: nearly all actives have a fitted effect of over 15% in size). In a few lines: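 p53RE-bla HCT-116 cells; compounds 16 h, 37 °C; LiveBLAzer B/G FRET substrate 2 h RT; fluorescence intensity read-out, qHTS format.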
In general terms: qHTS replaces the single test concentration by a dilution series.

Assay [2] can be described thus: qHTS assay for small molecules that induce genotoxicity in human embryonic kidney cells expressing luciferase-tagged ATAD5 (AID 651632). Note: nearly all actives have a fitted effect of over 15% in size. In a few lines: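 Luminescent reporter readout, HEK293T ATAD5-luc line: 16 hr drug exposure (37C, 5% CO2) followed by Amplite, 30 min RT.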
A short description of assay [3]: qHTS assay for small molecules that induce genotoxicity in human embryonic kidney cells expressing luciferase-tagged ATAD5 - cell viability (AID 651634; calls by dose curve; note: nearly all actives have a fitted effect of over 25% in size). In outline: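 Viability read: CellTiter-Fluor fluorescence, 30 min at 37C. Cells: HEK293T, luciferase-tagged ATAD5. Exposure: 15.5 hr, 37C, 5% CO2, compound or DMSO vehicle.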
Assay [4] can be described thus: qHTS assay for small molecule disruptors of the mitochondrial membrane potential - cell viability (AID 720634; calls by dose curve;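 note: human HepG2 liver cancer cells; series mostly up to about 83 µM; nearly all actives have a fitted effect of over 20% in size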). In outline: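 HepG2, 1 hr compound, 37 C. ATP luminescence via CellTiter-Glo, 30 min RT, same well as m-MPI.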
Assay [5] in a line: qHTS assay for small molecule disruptors of the mitochondrial membrane potential (AID 720635). Note: potency is the fitted concentration of half-maximal effect. In a few lines: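 HepG2 cells (2,000/well) attached overnight at 37C, then took compound for 1 hr at 37C, 5% CO2. Mito-MPS dye was added for 30 min; fluorescence was read at 490/535 nm (monomers) and 540/590 nm (aggregates).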
A short description of assay [6]: qHTS assay to test for compound auto fluorescence at 590 nm (red) in HepG2 cells (AID 720674). In outline:
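Rose Bengal sodium served as the red fluorophore standard. HepG2 monolayers (overnight attachment, MEM with 10% FBS) were exposed to test compounds for 1 hr at 37 C and read at Ex 540/Em 590 nm.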

Assay [7] can be described thus: qHTS assay to test for compound auto fluorescence at 535 nm (green) in HepG2 cells (AID 720675).
Assay [8] in a line: qHTS assay to test for compound auto fluorescence at 460 nm (blue) in HEK293 cells (AID 720678). In outline: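 After cell attachment (4-5 hr, 37C), compounds were pinned onto HEK293 monolayers in 10% dialyzed FBS medium. The blue channel (405/460 nm) was read following overnight culture. Equivalency was calculated against triamterene.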
A short description of assay [9]: qHTS assay to test for compound auto fluorescence at 590 nm (red) in HEK293 cells (AID 720679). In a few lines: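 Plates of HEK293 cells (10% dialyzed FBS) are treated with 23 nL compound or DMSO vehicle after a 4-5 hr attachment period, incubated overnight at 37C, and read for red fluorescence at 540/590nm.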
The nature of assay [10]: qHTS assay to test for compound auto fluorescence at 460 nm (blue) in HEK293 cell free culture (AID 720681). In a few lines: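 Test compounds were pinned into cell-free culture medium (DMEM with 10% FBS) and fluorescence was read directly at Ex/Em 405/460 nm. Signals were expressed as fluorescence equivalents of triamterene, with DMSO vehicle as control.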
A short description of assay [11]: qHTS assay to test for compound auto fluorescence at 535 nm (green) in HEK293 cell free culture (AID 720682). In a few lines:
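Cell-free medium (DMEM, 10% FBS) receives compound or DMSO by pintool. Plate read directly at Ex 485/Em 535 nm. Signal converted to fluorescein equivalency.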

The nature of assay [12]: qHTS assay to test for compound auto fluorescence at 590 nm (red) in HEK293 cell free culture (AID 720683). In a few lines: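 Tox21 10K library compounds were pinned into cell-free DMEM with 10% FBS and fluorescence was read at excitation 540 nm. Activity is expressed as Rose Bengal sodium equivalency.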
Assay [13] is described as follows: qHTS assay to test for compound auto fluorescence at 590 nm (red) in HepG2 cell free culture (AID 720684). In outline:
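Red fluorescence (540 nm excitation, 590 nm emission) was measured after compound transfer into cell-free MEM supplemented with 10% FBS. Values are equivalencies against Rose Bengal sodium.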

Assay [14] is described as follows: qHTS assay to test for compound auto fluorescence at 460 nm (blue) in HepG2 cell free culture (AID 720685). In outline:
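Compound (23 nL) or DMSO pinned into cell-free MEM with 10% FBS; blue fluorescence read at 405/460 nm excitation/emission, expressed as auto-fluorescence equivalency to triamterene.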

Assay [15] is described as follows: qHTS assay to test for compound auto fluorescence at 535 nm (green) in HepG2 cell free culture (AID 720686).
Assay [16] in a line: qHTS assay to test for compound auto fluorescence at 460 nm (blue) in HepG2 cells (AID 720687). In a few lines:
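Cells (2,000/well in MEM with 10% FBS) attached overnight at 37 C, then were exposed to compound or DMSO for 1 hr at 37 C, 5% CO2. Fluorescence read at Ex/Em 405/460 nm, expressed as triamterene-equivalent signal.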

In assay [17] the target is Glucocorticoid receptor (Homo sapiens) (UniProt P04150). The experiment in a line: qHTS assay to identify small molecule agonists of the glucocorticoid receptor (GR) signaling pathway (AID 720691; active = well fitted activation curve with a large enough effect in the signal ratio in the repeat runs, not every such curve was filed as active; the % refers to the signal ratio). In a few lines:
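qHTS in GR-bla HeLa cells: 4 h settling at 37 C/5% CO2, 18 h compound incubation at 37 C, 2 h LiveBLAzer B/G FRET substrate at room temperature, fluorescence intensity measured.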

Assay [18] shares this target. The experiment in a line: qHTS assay to identify small molecule antagonists of the glucocorticoid receptor (GR) signaling pathway (AID 720692; active = well fitted inhibition curve with a large enough effect in the signal ratio in the repeat runs, not every such curve was filed as active; the % refers to the signal ratio). In outline: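 Inhibition of glucocorticoid signalling is measured in HeLa cells with a GRE-controlled beta-lactamase reporter; cells are co-treated with compound and 5 nM dexamethasone (final) for 18 h before FRET substrate readout.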

Assay [19] is described as follows: qHTS assay to test for compound auto fluorescence at 535 nm (green) in HEK293 cells (AID 720680).
The nature of assay [20]: qHTS assay for small molecule agonists of the p53 signaling pathway - cell viability (AID 651633; calls by dose curve;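 note: p53RE-bla HCT reporter cells with a stable beta-lactamase p53 reporter; series mostly up to about 83 µM; nearly all actives have a fitted effect of over 30% in size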). In outline: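 p53RE-bla cells, seeded at 4,000 per well and rested 5 h at 37 C/5% CO2, received compounds in DMSO for 16 h at 37 C. CellTiter-Glo was then added, and luminescence was read after 30 min at room temperature to gauge cytotoxicity.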

Glucocorticoid receptor (Homo sapiens), sequence (P04150 whole entry, looked up): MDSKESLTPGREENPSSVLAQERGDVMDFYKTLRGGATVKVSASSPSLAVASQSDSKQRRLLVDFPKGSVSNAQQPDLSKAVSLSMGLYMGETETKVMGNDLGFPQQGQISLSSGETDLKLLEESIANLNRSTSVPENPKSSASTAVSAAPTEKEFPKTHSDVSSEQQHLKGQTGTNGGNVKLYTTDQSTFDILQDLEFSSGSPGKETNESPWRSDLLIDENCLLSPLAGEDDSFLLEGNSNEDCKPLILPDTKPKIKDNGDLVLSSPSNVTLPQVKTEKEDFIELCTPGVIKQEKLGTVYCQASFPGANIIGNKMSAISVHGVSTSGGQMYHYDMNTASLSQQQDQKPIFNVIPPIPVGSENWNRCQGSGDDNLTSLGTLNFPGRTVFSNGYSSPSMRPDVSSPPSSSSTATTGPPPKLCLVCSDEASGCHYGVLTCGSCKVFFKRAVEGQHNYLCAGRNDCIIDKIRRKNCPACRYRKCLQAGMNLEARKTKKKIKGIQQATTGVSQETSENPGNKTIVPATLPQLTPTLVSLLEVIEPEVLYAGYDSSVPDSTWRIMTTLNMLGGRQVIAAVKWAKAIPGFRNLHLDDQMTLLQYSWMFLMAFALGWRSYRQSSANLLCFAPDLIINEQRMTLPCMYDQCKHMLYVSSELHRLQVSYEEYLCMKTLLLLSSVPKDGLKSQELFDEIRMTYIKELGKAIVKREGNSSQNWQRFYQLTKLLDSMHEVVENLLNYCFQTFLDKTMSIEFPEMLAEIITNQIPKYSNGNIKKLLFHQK

Turning to `CC(Br)C(=O)O` (stereo not drawn), the call in [1], in [2], in [3], in assay [6], in assay [7] and in [8] was inactive. Moreover, the result in [9], in assay [10], in assay [11], in [12], in [13] and in assay [14] was inactive. For the same molecule, the outcome in assay [15], in assay [16] and in assay [17] was inactive. The Potency entry in assay [4], in [5] and in assay [18] was “inactive” each time.

For `CCOC(=O)c1ccccc1C(=O)OCC`, the result in assay [1], in assay [2], in assay [3], in assay [6], in assay [7] and in [8] was inactive. The molecule was called inactive in assay [9], in [19], in assay [10], in [11], in [12] and in assay [13]. The molecule was classed as inactive in assay [14], in [15], in assay [16] and in assay [17]. Moreover, the Potency result in assay [4], in assay [5] and in assay [18] was “inactive” each time.

Turning to `Nc1c(Cl)c(Cl)nc(C(=O)O)c1Cl`, the call in assay [1], in [2], in assay [3], in assay [6], in assay [8] and in [9] was inactive. Moreover, the molecule was called inactive in assay [19], in assay [10], in assay [11], in assay [12], in assay [13] and in [14]. In addition, the call in assay [15], in assay [16] and in assay [17] was inactive. Besides, the Potency result in assay [4] and in assay [18] was “inactive” in each case. Further, the Potency entry in [5] was “inactive and 56.1 µM (active)”.

On to `CCCCCCCCCCCC#N`, for which the outcome in assay [1], in assay [2], in assay [3], in assay [6], in [7] and in assay [8] was inactive. The call in [9], in assay [19], in assay [10], in [11], in [12] and in [14] was inactive. For the same molecule, the call in [15], in assay [16] and in assay [17] was inactive. Also, the Potency entry in assay [4], in [5] and in assay [18] was “inactive” each time.

On to `CCC12COCN1COC2`, for which the molecule was classed as inactive in assay [1], in assay [2], in [20], in [3], in [6] and in [8]. Besides, the molecule was called inactive in assay [9], in assay [19], in [10], in [11], in [12] and in [13]. Further, the molecule was classed as inactive in [14], in assay [15] and in assay [16]. Further, the Potency result in assay [4] is “inactive”.

As for `CN=C=S`, the outcome in assay [1], in [2], in assay [3], in assay [6], in [8] and in [9] was inactive. The molecule was called inactive in [19], in assay [10], in [11], in [12], in assay [13] and in assay [14]. Besides, the result in assay [15] and in [16] was inactive. Besides, the Potency entry in assay [4] and in [5] was “inactive” each time.

`CCCCCOC(=O)c1ccccc1C(=O)OCCCCC`: the call in assay [1], in [2], in assay [3], in [6], in [7] and in assay [8] was inactive. Besides, the molecule was classed as inactive in assay [9], in assay [19], in assay [10], in [11], in assay [12] and in assay [13]. Besides, the molecule was classed as inactive in [14], in assay [15], in assay [16] and in [17]. Besides, the Potency result in assay [4], in assay [5] and in [18] was “inactive” each time.

`CC(C)(Cl)Cl`: the molecule was called inactive in [1], in assay [2], in [3], in assay [6], in [7] and in [8]. Moreover, the molecule was called inactive in [9], in assay [19], in assay [10], in [11], in assay [12] and in assay [13]. In addition, the result in assay [14], in [15], in assay [16] and in assay [17] was inactive. The Potency result in assay [4], in [5] and in [18] was “inactive” each time.
